# An excerpt weighted towards active compounds, which were near 7.9% of everything screened.
# HCMV inh: human cytomegalovirus inhibition; actives 4.5% (n = 410,000); AID 1259415; HFF cells, HCMV-luciferase reporter, 72 h; hits give low values; activity change, negative = inhibition, % at 57.5 µM; in the data active = activity change below about -60%; inconclusive = no clear call, values can overlap the other calls; inactive = above about -39%
#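 Two compound doses tested in HFFs infected with HCMV-luciferase, MOI 1 PFU/cell, 72 h at 37C. Lysate luminescence read with OneGlo; data normalized against buffer-only and 10uM Salinomycin inhibitor controls.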
# FMDV inh: foot and mouth disease virus antiviral activity; FMDV antiviral cell-based qHTS; Potency, µM (series often up to 57.9 µM), without a hit: at the highest dose activity change, negative = inhibition, most hits filed as inhibitors; actives 1.2% (n = 410,000); calls by dose curve; tested in HEK293T cells; note: read-out not given here; potency is the fitted concentration of half-maximal effect; nearly all actives have a fitted effect of over 45% in size
# HCV inh: blocks hepatitis C virus; Huh7.5.1 HCVcc-Cre infection, luciferase reporter, 44 h; Potency, µM (titrated, usually from 41.8 µM), for the others: at the top dose activity change, negative = inhibition, most hits filed as inhibitors; actives 3.4% (n = 340,000); active = well fitted inhibition curve with a large enough effect; inconclusive = small, poorly fitted or top-dose-only effect, or another doubt; inactive = no such curve, though single readings can be large or run the other way; note: potency is the fitted concentration of half-maximal effect
#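 Cells seeded at 1,000/well and cultured 4 h, then compounds added followed by HCVcc-Cre virus (~0.5 moi). After 44 h further culture, luciferase substrate was added, plates held 15 min at room temperature, and luminescence read for 15 sec.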
# Marburg entry inh: Marburg virus entry inhibition; actives 1.8% (n = 300,000); Potency, µM (titrated, usually from 37.8 µM), inactives show at the top dose activity change, negative = inhibition, most hits filed as inhibitors; Marburg virus pseudotyped entry inhibition, cell reporter; calls by dose curve; tested in HEK293 cells; note: potency is the fitted concentration of half-maximal effect
# Lassa entry inh: blocks Lassa virus binding to or entry into cells. actives 1.2% (n = 300,000). Potency, µM (titrated, usually from 37.9 µM), for inactives: at the top dose activity change, negative = inhibition, actives largely listed as inhibitors. Lassa virus pseudotype entry inhibition, cell reporter. AID 540256; calls by dose curve; tested in HEK293 cells; note: potency is the fitted concentration of half-maximal effect; nearly all actives have a fitted effect of over 50% in size
# Numbers without * were called inactive; ? = inconclusive; . = no result given; + = active, no number; ! = not active in a repeat; [ ] = another dose, or the depositor's remark. % is set by controls: 0 for no effect and ±100 for the full control effect.
SMILES,HCMV inh,FMDV inh,HCV inh,Marburg entry inh,Lassa entry inh
Cc1c(C(=O)N2CCCC(C)C2)sc2ncnc(NCCN3CCCCC3)c12 (stereo not given),.,1%,.,.,.
CC(=O)Nc1ccc(NC(=O)C2CCN(c3ccc(C(F)(F)F)cn3)CC2)cc1,-67*,-27%,13µM*,-9%[46.1 µM],10%[46.1 µM]
Cc1cccc(S(=O)(=O)c2c(N)n(/N=C/c3ccccc3)c3nc4ccccc4nc23)c1,-30,24%,2%,?,-13%
CC(=O)N1CCc2cc(S(=O)(=O)NC(C(=O)Nc3nc(C)cs3)C(C)C)ccc21 (stereo not given),-61*,-15%,26%,18%,0%
O=c1cc(-c2ccc(Cl)cc2)oc(=O)[nH]1,-34,-3%,-6%,.,.
COc1cc(OC)nc(-n2ncc(Br)c(Br)c2=O)n1,-105*,10µM*,4µM*,1.6µM*,1.3µM*
O=C(Nc1ccc2c(c1)OCCO2)c1cccc(Cl)c1Cl,137,0%,-21%,.,.
COc1ccc(C2(c3ccc(OC)cc3)NC(=O)N(CC(=O)Nc3ccc(OC(F)F)cc3)C2=O)cc1,12,?,13µM*,?,?
O=C(Nc1ncccc1O)c1ccc(Cl)c(S(=O)(=O)N2CCCCC2)c1,-6,2%,22%,-14%,11%
COc1ccc(CNC(=O)c2cc3c(C)nc4ccccc4c3o2)c(OC)c1,.,?,3.2µM*,.,.
CC1ON=C(c2cccc3ccccc23)N(C)C1=O (stereo not given),4,-14%,.,.,.
CNc1ccc(Br)cc(C(=O)/C=C/c2ccc(Cl)cc2Cl)c1=O,23,10µM*,?,?,?
Cc1nc2ccccc2nc(C)c1=NOCc1cccc(F)c1,?,?,-6%,?,2.8µM*
COC(=O)c1cc2oc(C)cc2n1CC(=O)Nc1ccc(OC)c(OC)c1,8,-4%,.,0%[46.1 µM],.
COc1ccc([N+](=O)[O-])cc1NCC(=O)Nc1cc(S(=O)(=O)N2CCCCC2)ccc1C,-99*,-18%,11µM*,.,.
CN(C)C(=O)c1ccc(-c2nc(NCc3cccs3)c3ccccc3n2)cc1,.,59%,.,.,.
COc1cccc(C2c3cc4c(cc3OC(NNC(N)=O)C2C)OCO4)c1O (stereo not given),-73*,-18%,-4%,?,?
CCc1nnc(NC(=O)c2cccc(C(=O)Nc3nnc(CC)s3)n2)s1,-92*,?,1.1µM*,?,?
Cc1nn(C)c(C)c1/C=N/NC(=O)C(C)(C)Oc1ccc(Cl)cc1,-25,5%,15%,2%,-18%
COc1ccc(CCNC(=O)CC(C)S(=O)(=O)c2ccc3c(c2)NC(=O)CO3)cc1OC (stereo not given),-8,-11%,10%,.,.
COc1cccc(-c2ccc3ncnc(NCc4cnc(C)cn4)c3c2)c1,.,-23%,.,.,.
COc1ccccc1-c1noc(-c2ccc(NC3CCCC3)c([N+](=O)[O-])c2)n1,94,51%,.,-12%[46.1 µM],-11%[46.1 µM]
O=C(COC(=O)c1ccc2[nH]c3c(c2c1)CCCC3)Nc1ccc(Cl)cc1Cl,-11,-18%,?,8.9µM*,5%
O=C(NCC(=O)N1CCN(Cc2ccccc2)CC1)c1ccc(Cl)cc1,-62*,?,?,.,.
Cc1ccn2c(=O)c(C(=O)NC3CCCCC3C)c(O)nc2c1 (stereo not given),-16,47%,?,?,1%
SMILES,HCMV inh,FMDV inh,HCV inh,Marburg entry inh,Lassa entry inh
CCOC(=O)C(NC(=O)C(Cc1ccc(N(CCCl)CCCl)cc1)NC(C)=O)C(C)C (stereo not given),54,-9%,-14%,-11%,7%
Cc1ccc(NS(=O)(=O)c2cc(NC(=O)c3ccc4c(c3)NC(=O)CS4)ccc2Cl)c(C)c1,-94*,-22%,10µM*,.,.
C=CCc1ccccc1OCC(O)CN(C(C)C)C(C)C (stereo not given),10,-15%,-12%,6.3µM*,?
O=c1c(-c2ccc(F)cc2)nc2cnc(N3CCOCC3)nc2n1C1CC1,.,17%,.,.,.
CCOc1ccc(-c2nc(CSCC(=O)NC3CCN(Cc4ccccc4)CC3)c(C)o2)cc1,-94*,?,.,.,.
COC(=O)c1sc(-c2ccccc2)cc1NC(=O)c1ccccc1,?,-21%,5%,?,15%
CCOC(=O)N1CCC(NC(=O)c2cc(C(=O)Nc3ccc(OCC)cc3)ccc2CO)CC1,-67*,?,-22%,-3%,-3%
CCOc1cc(/C=C/C(=O)c2ccc(OC)c(CN3CCOCC3)c2)cc(Br)c1O,-98*,-3%,?,?,?
Nc1ccc(S(=O)(=O)c2ccc(N)nc2)cc1,-11,-10%,21%,-2%[46.1 µM],15%[46.1 µM]
CCOC(=O)c1c(N)sc(C(=O)Nc2ccccc2F)c1C,97,44%,-6%,.,.
O=C(CC(=O)c1ccccc1O)c1ccc(F)cc1,23,28%,32µM*,?,?
CCOc1ccc(NC(=O)C2CCCN(c3c(CC)c(C)nc4ncnn34)C2)cc1 (stereo not given),31,?,13µM*,-21%[46.1 µM],.
COc1ccc(OCCNc2cc(Cl)ccc2[N+](=O)[O-])cc1,-65*,.,?,1%,4%
COc1ccc(NS(=O)(=O)c2cccc(C(=O)OCC(=O)NC3CC3)c2)cc1,-33,22%,1%,.,.
Cc1ccc(-c2nc3ncccc3o2)cc1NC(=O)c1ccc([N+](=O)[O-])o1,.,-19%,3%,10%[46.1 µM],0%[46.1 µM]
COc1cc2c(c(OC)c1OC)[C@@]1(c3ccccc3)CCCC[C@H]1[C@@H]2NC(=O)C(F)(F)F,.,.,.,13%[14.2 µM],.
CC(=O)Nc1ccc(-c2csc(NC(=O)C3CCN(S(=O)(=O)c4cccs4)CC3)n2)cc1,-69*,?,?,?,?
CCOC(=O)[C@]12CCCC=C1N(Cc1cccc3ccccc13)C(=O)[C@H](CC(=O)NCc1ccc(OC)c(OC)c1)C2,-76*,?,.,.,.
Cc1ccc(N2CC(C(=O)NCc3nnnn3-c3ccc(C)c(C)c3)CC2=O)cc1C (stereo not given),11,-15%,.,.,-25%[46.1 µM]
COc1ccc(C(=O)CC(=O)Nc2ccc([N+](=O)[O-])cc2)cc1,?,-12%,11µM*,.,.
O=C(O)C1CCN(C(=O)CSc2nc3ccccc3c(=O)n2-c2ccc(Cl)cc2)CC1,18,12%,3%,-14%[46.1 µM],0%[46.1 µM]
O=C(Nc1ccc2c(c1)OCCO2)c1c(Cl)cccc1Cl,-85*,24%,.,.,.
COC(=O)c1ccc(CN2C[C@H](Sc3ccccn3)C[C@H]2C(=O)N(C)C)cc1,.,11%,.,.,.
COc1ccc(N(CC(=O)Nc2cccc(N(C)S(C)(=O)=O)c2)S(=O)(=O)c2ccc(C)cc2)cc1,-30,26%,?,.,.
COc1ccc(CN(CCNC(=O)CCCCC(=O)NCCN(Cc2ccc(OC)cc2)C(C)C)C(C)C)cc1,?,-13%,11µM*,.,.
COc1ccc(-c2coc3c(C(=O)NCc4ccc(OC)c(OC)c4)cccc23)c(C)c1,-75*,?,.,.,.
COc1ccc(OC)c(/C=C/C(=O)Nc2ccc(C(=O)OCCC(C)C)cc2)c1,-18,-11%,.,.,?
CCSc1nsc(NC(=O)Nc2cccc(OC)c2)n1,?,-26%,-18%,11µM*,?
